In PubChem BioAssay AID651702 (NMMLSC, 2012):
The campaign covered roughly 360,000 compounds. About 2,400 (0.67%) were called active. Shown is part of a subset that was picked to be rich in actives. A number with no mark means an inactive call.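 Rule for the calls: active = inhibition above about 55% (limit read from the data); inconclusive = no clear call, values can overlap the other calls; inactive = the rest.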

Assay: LAMP-1 surface exposure blockers, TALL-104 cells – cell-based, flow cytometry, MLPCN library, primary screen (AID 651702)
Conditions: TALL-104 LAMP-1 surface exposure, at 10 µM, active compounds read high, cells stimulated with thapsigargin and PMA
In the case of `CCCc1nc(SCC(=O)N2CCCC2)c2c(=O)n(C)c(=O)n(C)c2n1`, the inhibition is reported as 45.2%. With `CC(=O)C[C@H](O)CC(=O)[C@@H]1OC(=O)[C@@H](C)C/C=C\Cc2ccccc21` the inhibition was -0.2%. `CCOC(=O)C1(CCOc2ccccc2)CCN(C(=O)c2cncs2)CC1` gave an inhibition of -0.8%. Work on `Cc1cccc(NC(=O)C2CC(=O)OC23CCCC3)c1` (centres undefined) yielded an inhibition of 3.1%. With `Cc1coc2c(O)cc3c(c12)OC1(N2CCCCC2)C(=O)NCCCC31` (centres undefined) the inhibition was 68.1% (active). In the case of `Cc1nc(SCC(=O)c2ccccc2)c([N+](=O)[O-])[nH]1`, the inhibition is reported as 0.6%. `Cc1ccc(C(C)C)c(OCc2nnc(SCC(=O)Nc3nccs3)n2C)c1` gave an inhibition of 1.2%. Molecule `CC(C)C(=O)NCc1cc(-c2ccc(Cl)cc2)no1` has an inhibition of 0.2%. `CC(NC(=O)CN(C)S(=O)(=O)c1ccc(F)cc1)C1CC2CCC1C2` (centres undefined) gave an inhibition of 0.1%. With `COc1cc(OC)c(C(=O)OC(C)C(=O)Nc2cc(C(F)(F)F)ccc2Cl)cc1OC` (centres undefined) the inhibition was 0.8%. In the case of `COc1ccc(S(=O)(=O)N2CCN(CC(=O)N3CCNC3=O)CC2)cc1OC`, the inhibition is reported as -0.1%. With `COc1ccc(C23NCCN2C(=O)c2ccccc23)cc1` (centres undefined) the inhibition was 8.9%. Work on `Cc1cccn2c(CNCC(C)Oc3cccnc3)c(C(=O)N3CCOCC3)nc12` (centres undefined) yielded an inhibition of -5%. With `O=C(CCCN1CCc2[nH]c3ccc(F)cc3c2C1)c1ccc(F)cc1` the inhibition was 38.3%. Molecule `CCCS(=O)(=O)N1CCC(CCOc2ccccc2)(C(=O)OCC)CC1` has an inhibition of -2.2%. With `COc1ccc(-c2cc(NC=O)c3ncc(-c4ccccc4)n3c2)cc1OC` the inhibition was 81.8% (active). For `CCN1CCN(CCNC(=O)c2ccc3c(c2)NC(=O)/C(=C\c2cccc(Cl)c2)S3)CC1`, the inhibition was 10.1%. For `COCCCn1c(SCC(=O)Nc2oc(C)c3c(C)n[nH]c(=O)c23)nc2sc3c(c2c1=O)CCC3`, the inhibition was -0.6%. Work on `CCOc1ccc(N2C(=O)CN(c3cccc4ccccc34)C2=S)cc1` yielded an inhibition of -2.1%. With `CC1=NCCN1S(=O)(=O)c1ccc(Br)c(C)c1` the inhibition was -1.3%. `O=C(NCC(F)(F)F)Nc1nnc(C(F)(F)F)s1` showed an inhibition of 4.2%. For `Cc1ccc(-c2ccnc3nc(Sc4ncc(C(F)(F)F)cc4Cl)nn23)cc1`, the inhibition was 67.5% (active). `Cc1noc(C)c1COC(=O)Cn1c(C)nc2ccccc21` showed an inhibition of -0.2%. Molecule `Cc1cccc(N2CCN(C(=O)c3cccc(N4C(=O)C5C6C=CC(C6)C5C4=O)c3)CC2)c1C` (centres undefined) has an inhibition of -1.1%. `COc1ccccc1-c1nc(C(F)(F)F)c(OC)o1` gave an inhibition of 1.1%. Molecule `COc1ccccc1Nc1nnc(SC(C)C(=O)NC2CC2)s1` (centres undefined) has an inhibition of 1.8%. For `Cc1cccc(C)c1NC(=O)C(Cl)C(=O)c1ccccc1` (centres undefined), the inhibition was 72.7% (active). With `Cc1cc(NC(=O)CSc2ncc(C(F)(F)F)cc2Cl)no1` the inhibition was 5.6%. With `CCOC(=O)C1(CCOc2ccccc2)CCN(Cc2ccc(C#CCCO)cc2)CC1` the inhibition was 55.8% (active). For `COc1ccc2c(c1)c(C(=O)N/N=C/c1cccs1)c(C)n2C`, the inhibition was 0.8%. `CCOC(=O)C1(CCOC)CCN(Cc2cc3ccccc3s2)CC1` gave an inhibition of 0.4%. Work on `COc1ccc(C2OC(CCc3ccccc3)Cc3[nH]c(=S)[nH]c(=O)c32)cc1` (centres undefined) yielded an inhibition of -3%. In the case of `Cc1ccc(NC(=S)N2CCCC(c3ccccc3)=N2)cc1`, the inhibition is reported as 2.5%. For `CCOc1cc(/C=C(\C#N)c2nc(-c3cccs3)c(NC(C)=O)s2)ccc1O`, the inhibition was 69.2% (active). `OC(CNCC1CCCO1)Cn1c2ccc(Br)cc2c2cc(Br)ccc21` (centres undefined) showed an inhibition of 41.3%. In the case of `Cc1ccccc1OS(=O)(=O)c1cccc([N+](=O)[O-])c1`, the inhibition is reported as -1.4%. For `Cc1ccc(S(=O)(=O)NCC(=O)NNC(=O)c2ccc(Br)cc2)cc1C`, the inhibition was -1.3%. `CCc1ccc(-c2cc(C(=O)NN3CCN(C)CC3)c3ccccc3n2)cc1` showed an inhibition of -2.9%. For `CN(C(=O)CN1CCN(c2cc(-c3ccc(OCc4ccccc4)cc3)ncn2)CC1)c1ccccc1`, the inhibition was -3.7%. For `Cc1cccc(N2CCC(NCc3c(C(=O)N4CCCCC4)nc4c(C)cccn34)CC2)c1`, the inhibition was 60.5% (active). `COc1ccccc1NC(=O)C(C)OC(=O)c1ccc(-n2cnnn2)cc1` (centres undefined) gave an inhibition of 2.1%. With `CCC(C(=O)NCc1cccnc1)n1nc(C)c2sc3ccccc3c2c1=O` (centres undefined) the inhibition was 5.3%. Work on `Cn1c(C(=O)N2CCCC(C(=O)NCc3ccccc3)C2)cc2sccc21` (centres undefined) yielded an inhibition of -4.6%. `Cc1ccccc1CN1C[C@@H]2C[C@@H](c3ccc4nsnc4c3)N3CCC[C@@]23C1=O` gave an inhibition of -2.3%. Work on `COc1ccccc1CNc1nc(Nc2ccccc2Cl)c2sccc2n1` yielded an inhibition of 2%. With `CC(=O)Nc1ccc(NC(=O)CN2CCCC(C)C2)c(Cl)c1` (centres undefined) the inhibition was 1.3%. For `CC1CCCN(CC(=O)Nc2cc(Cl)ccc2Oc2ccccc2)C1` (centres undefined), the inhibition was 96.4% (active). Work on `Cc1cccc(Nc2nnc(SCC(=O)c3c(N)n(C4CC4)c(=O)[nH]c3=O)s2)c1C` yielded an inhibition of 0.1%. For `COc1cc(/C=C2/C(=O)ON=C2C)ccc1OCc1ccccc1F`, the inhibition was 60.6% (active). With `COc1ccc(C)cc1Nc1n[n+](-c2ccccc2)c(-c2cccc(Cl)c2Cl)s1` the inhibition was 93.6% (active). Molecule `Cc1nn(CC(=O)NCCc2ccccc2)c(=O)c2cc3occc3n12` has an inhibition of -1.6%. Work on `CCOC(=O)C1CCN(C(=O)CN2C(=O)c3cccnc3Oc3ccc(C)cc32)CC1` yielded an inhibition of -4.5%. Work on `O=C(CNC(=O)N1CC(=O)Nc2ccccc21)Nc1ccc(Br)cc1F` yielded an inhibition of 4.6%. `O=C(O[C@@H]1[C@H](Cc2ccccc2)NS(=O)(=O)[C@H]2C[C@@H]3C=C[C@]12O3)c1ccccc1Br` showed an inhibition of -3.7%. For `O=C(Cn1ncc2c3ccccc3n(Cc3ccccc3)c2c1=O)NCCCN1CCOCC1`, the inhibition was 0.7%. Molecule `O=S(=O)(c1cccc2nonc12)N1CCN(c2cccc(Cl)c2)CC1` has an inhibition of -11.1%. For `CC(C)Cn1cnc2c(SCc3ccc(Cl)cc3)nc(N)nc21`, the inhibition was 90.1% (active). `Cc1c(C)c2ccc(OCC(=O)N3CCN(c4cccc(Cl)c4)CC3)cc2oc1=O` showed an inhibition of -2.4%. `CCOC(=O)C1(C)CCCN(C(=O)c2ccc(N(C)C)cc2)C1` (centres undefined) showed an inhibition of -2.4%. For `COc1cccc(CNc2nc(NCc3ccccc3OC)nc3ccsc23)c1`, the inhibition was 73.8% (active). For `O=C(CN1C(=O)NC2(CCc3ccccc32)C1=O)NC1CCCCC1` (centres undefined), the inhibition was -1.5%. `Brc1ccccc1C1N=C(c2ccccc2)NO1` (centres undefined) showed an inhibition of -3.5%. Molecule `O=C(Cc1ccc(NC(=O)C2CCCN(C(=O)CCc3ccccc3)C2)cc1)Nc1ccc(C(=O)N2CCOCC2)cc1` (centres undefined) has an inhibition of -2%. For `Cc1cnc(C(=O)OCc2c(C)cc(C(C)(C)C)cc2C)cn1`, the inhibition was 63.8% (active). In the case of `CCCCNC(=O)C(C)N(CCN(C)C)C(=O)CCCCCN1C(=O)NC(c2ccc(Cl)cc2)C(C(=O)OCc2ccccc2)=C1C` (centres undefined), the inhibition is reported as 61.8% (active). With `CN(C)CCNC(=O)c1ccc(-c2cn3c(-c4ccc(Oc5ccccc5)cc4)cnc3cn2)cc1` the inhibition was 57.2% (active). With `CN1CCN(NC(=O)Nc2ccc(Br)cc2)CC1` the inhibition was -2%. Molecule `NS(=O)(=O)c1ccc(-c2ccc(/C=C3\SC(=O)NC3=O)o2)cc1` has an inhibition of -14.3%. In the case of `Cc1cccc(C)c1NC(=O)CCS(=O)(=O)c1cccc2nsnc12`, the inhibition is reported as -2.7%. `COc1ccccc1N1CCN(c2nc(C)cc(=O)[nH]2)CC1` showed an inhibition of 0.2%. In the case of `CN1CCN(C2Cc3ccc(Cl)cc3Sc3ccc(F)cc32)CC1` (centres undefined), the inhibition is reported as 63.7% (active). `CCCCCNC(=O)C(c1ccc(OC)cc1)n1c(=O)c(-c2ccccc2)nc2ccccc21` (centres undefined) gave an inhibition of 5.5%. `COc1ccc(CC(N)c2csc(NC(=O)NC(c3ccccc3)c3ccccc3)n2)cc1` (centres undefined) gave an inhibition of 11.2%. For `Cc1cccc(-c2nc3ccc(C(=O)NCCN4CCN(C)CC4)cc3nc2-c2cccc(C)c2)c1`, the inhibition was 57.4% (active). In the case of `COC(=O)C1=C(C)N(Cc2ccccc2)C(=NCCCOC(C)C)N[C@H]1c1ccccc1`, the inhibition is reported as -2.7%. For `CCOc1ccc(/C=C/C(=O)OCC(=O)c2ccccc2OC)cc1OC`, the inhibition was -4.4%. `COc1ccc(Cl)cc1C(=O)OCC(=O)NCc1cccs1` gave an inhibition of 20.4%. In the case of `C=CCn1c(SCc2ccc(Cl)c(Cl)c2)nnc1C(CO)NC(=O)c1ccc(OC)cc1` (centres undefined), the inhibition is reported as 0.1%. `Cc1nn(-c2ncc(C(F)(F)F)cc2Cl)c(=O)n1-c1ccccc1` gave an inhibition of -0.5%. `C=C(C)CNC(=S)Nc1ccc(S(=O)(=O)Nc2cnc3ccccc3n2)cc1` showed an inhibition of 9.1%. Work on `COc1ccc(N=Nc2c(-c3ccc(OC)cc3)[nH]oc2=O)cc1` yielded an inhibition of -8.4%. In the case of `COc1ccc2sc(-c3ccc(N(C)C)cc3)c(-c3ccc4cc[nH]c4c3)c2c1`, the inhibition is reported as 72% (active). `CC1CCCN(S(=O)(=O)c2ccc(N(C(=O)c3cnccn3)C(C(=O)NC3CCCCC3)c3cccs3)cc2)C1` (centres undefined) gave an inhibition of 0.9%. Work on `COc1cccc(OC)c1C(=O)N1CCN(Cc2ccccc2F)CC1` yielded an inhibition of 0.4%. Work on `Cc1ccc(-n2nc(N)c3c(=O)oc(N(C)C)nc32)cc1` yielded an inhibition of -0.9%. In the case of `Nc1ccn(CC(=O)N2CCN(c3ccccn3)CC2)c(=O)n1`, the inhibition is reported as 6.5%. `COc1ccccc1CN1CCN(Cc2cc(OC)c(OC)cc2OC)CC1` gave an inhibition of 4.3%. `CCOc1cc(/C=N/NC(=O)CN2CCCCC2)ccc1O` showed an inhibition of 3.8%. In the case of `COc1ccc(CCNC(=O)C2CC3Cn4c(nc5cc(C)c(C)cc54)C3N2C)cc1` (centres undefined), the inhibition is reported as 60.3% (active).
